Laboratory results reported in PubChem BioAssay (NCATS).
“And” between values parts separate entries of the source, which are not always exact repeats. Equal values may be shown once. Records with an inconclusive call do not appear. The source made the active and inactive calls. Unless noted, calls come from the whole dose curve; as a rule, active = well fitted curve in the direction sought with a large enough effect; inconclusive = small, poorly fitted or top-dose-only effect, or another doubt; inactive = no such curve, though single readings can be large; an effect the other way counts as inactive or inconclusive.

Tests used:
[1] = target: Cytochrome P450 1A2 (Homo sapiens) (UniProt P05177); assay: p450-cyp1a2 (AID 410; calls by dose curve; note: potency is the fitted concentration of half-maximal effect)
Sequence of Cytochrome P450 1A2 (Homo sapiens) (P05177 whole entry, looked up): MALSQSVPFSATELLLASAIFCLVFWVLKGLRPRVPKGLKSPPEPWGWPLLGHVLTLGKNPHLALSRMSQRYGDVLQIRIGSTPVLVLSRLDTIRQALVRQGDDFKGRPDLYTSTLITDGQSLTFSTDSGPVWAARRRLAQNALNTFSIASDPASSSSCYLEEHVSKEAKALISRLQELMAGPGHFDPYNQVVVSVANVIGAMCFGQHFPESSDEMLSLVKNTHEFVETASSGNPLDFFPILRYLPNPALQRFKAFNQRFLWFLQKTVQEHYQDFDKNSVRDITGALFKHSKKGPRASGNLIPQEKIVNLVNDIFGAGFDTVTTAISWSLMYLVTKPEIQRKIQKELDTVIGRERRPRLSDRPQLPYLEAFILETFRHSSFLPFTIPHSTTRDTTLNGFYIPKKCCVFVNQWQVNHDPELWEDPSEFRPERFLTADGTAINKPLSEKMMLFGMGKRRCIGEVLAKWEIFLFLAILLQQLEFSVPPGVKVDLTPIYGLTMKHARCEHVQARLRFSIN
Summary of the method: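 O-Demethylation of luciferin 6' methyl ether by human CYP1A2 is monitored as luciferase luminescence. Substrate sits at Km (100uM); enzyme is 20nM. Values are scaled to 57 uM furafylline as maximal inhibition.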

[2] = NFAT Signaling Pathway (AID 444; active = well fitted curve in either direction with a large enough effect, not every such curve was filed as active;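 note: carbachol stimulus at about its EC50 of 1 µM final; % is set by controls: 0 for no effect and ±100 for the full control effect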); conditions: Jurkat NFAT-bla M1, carbachol, beta-lactamase ratio, 5 h; at 38 µM (top of the series)
Summary of the method: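 Jurkat cells carrying an NFAT-driven β-lactamase reporter and co-transfected muscarinic M1 receptor were treated with compound plus carbachol (1 uM final, an EC50 level) for 5 h at 37 °C. CCF4 loading followed for 1 h at RT; 460/530 nm ratio gave %activity.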

[3] = target: Glucocorticoid receptor (Homo sapiens) (UniProt P04150); assay: GR-GFP Redistribution (AID 450;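 active = compounds whose dose series gives a full or clear partial fitted curve of increased nuclear translocation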; note: potency is the fitted concentration of half-maximal effect); conditions: U2OS GR-GFP nuclear translocation, laser cytometry, 2 h
Sequence of Glucocorticoid receptor (Homo sapiens) (P04150 whole entry, looked up, the tested form may be a part): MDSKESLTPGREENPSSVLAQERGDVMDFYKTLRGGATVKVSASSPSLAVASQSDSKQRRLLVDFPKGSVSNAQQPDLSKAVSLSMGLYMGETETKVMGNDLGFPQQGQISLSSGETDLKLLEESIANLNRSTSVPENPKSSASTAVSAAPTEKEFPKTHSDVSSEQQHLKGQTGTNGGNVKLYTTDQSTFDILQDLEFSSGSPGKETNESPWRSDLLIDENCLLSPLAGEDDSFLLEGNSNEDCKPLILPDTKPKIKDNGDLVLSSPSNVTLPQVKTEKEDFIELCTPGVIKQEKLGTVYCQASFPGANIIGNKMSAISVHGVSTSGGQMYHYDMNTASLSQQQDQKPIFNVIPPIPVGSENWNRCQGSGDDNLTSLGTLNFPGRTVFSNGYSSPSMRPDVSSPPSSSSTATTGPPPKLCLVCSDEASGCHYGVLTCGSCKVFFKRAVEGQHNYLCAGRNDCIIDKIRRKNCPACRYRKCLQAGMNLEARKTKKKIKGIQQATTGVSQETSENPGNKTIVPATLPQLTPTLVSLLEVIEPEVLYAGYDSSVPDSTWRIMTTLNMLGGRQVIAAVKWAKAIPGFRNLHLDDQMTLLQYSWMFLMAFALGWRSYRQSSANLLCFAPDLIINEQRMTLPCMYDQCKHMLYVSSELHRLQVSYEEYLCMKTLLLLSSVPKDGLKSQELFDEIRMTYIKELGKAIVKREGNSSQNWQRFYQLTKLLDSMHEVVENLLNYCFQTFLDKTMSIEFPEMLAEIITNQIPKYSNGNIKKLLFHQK

[4] = target: Glucocorticoid receptor (Homo sapiens) (UniProt P04150); assay: GR-EFC Redistribution (AID 451; calls by dose curve; note: potency is the fitted concentration of half-maximal effect); conditions: CHO-K1 GR-EFC translocation, beta-gal luminescence, 2 h
Summary of the method: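 CHO-K1 cells stably expressing nuclear-localized β-gal enzyme acceptor and GR fused C-terminally to the enzyme donor fragment; ligand-driven nuclear translocation restores β-gal by complementation. Compounds titrated up to 46 uM final, 2 h at 37 °C; luminescence read.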

[5] = target: Mitogen-activated protein kinase 10 (Mus musculus) (UniProt Q61831); assay: JNK3 AlphaScreen Assay (AID 530; active = well fitted curve in either direction with a large enough effect, not every such curve was filed as active;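 note: kinase came from lysate of stimulated human HepG2 cells; signal reports phosphorylation of biotinylated GST-cJun 1-79 at Ser73 with 10 µM ATP; % is set by controls: 0 for no effect and ±100 for the full control effect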)
Summary of the method: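 Phosphorylation of biotinylated GST-cJun(1-79) at Ser73 is measured by AlphaScreen proximity luminescence. Enzyme is JNK3 in HepG2 lysates activated with interleukin-1beta and tumor necrosis factor alpha; ATP is 10 uM final.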

[6] = target: 3',5'-cyclic-AMP phosphodiesterase 4B (Homo sapiens) (UniProt Q07343); assay: qHTS Assay for Inhibitors of PDE-IV (AID 607; active = well fitted activation curve with a large enough effect in the main read-out, with a control signal flat, not every such curve was filed as active; note: % of control where 0% means no effect)
Sequence of 3',5'-cyclic-AMP phosphodiesterase 4B (Homo sapiens) (Q07343 whole entry, looked up): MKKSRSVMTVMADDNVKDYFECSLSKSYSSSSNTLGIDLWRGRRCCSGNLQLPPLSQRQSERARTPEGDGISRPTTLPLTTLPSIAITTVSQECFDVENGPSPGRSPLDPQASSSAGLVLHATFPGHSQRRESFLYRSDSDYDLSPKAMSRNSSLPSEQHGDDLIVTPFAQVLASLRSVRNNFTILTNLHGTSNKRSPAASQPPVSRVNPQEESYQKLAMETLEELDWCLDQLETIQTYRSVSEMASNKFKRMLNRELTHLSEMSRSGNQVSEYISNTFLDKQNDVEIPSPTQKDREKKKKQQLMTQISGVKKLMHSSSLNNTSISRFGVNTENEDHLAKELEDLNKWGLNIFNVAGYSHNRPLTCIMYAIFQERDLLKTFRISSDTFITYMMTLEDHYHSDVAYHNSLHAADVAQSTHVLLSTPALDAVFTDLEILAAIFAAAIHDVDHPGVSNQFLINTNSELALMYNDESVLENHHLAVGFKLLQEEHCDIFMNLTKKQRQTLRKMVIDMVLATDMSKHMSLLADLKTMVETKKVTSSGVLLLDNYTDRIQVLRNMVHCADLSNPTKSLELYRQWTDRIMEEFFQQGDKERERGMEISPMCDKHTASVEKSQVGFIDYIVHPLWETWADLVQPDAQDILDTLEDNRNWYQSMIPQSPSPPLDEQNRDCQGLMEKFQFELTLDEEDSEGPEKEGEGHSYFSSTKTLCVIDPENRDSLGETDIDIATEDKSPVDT
Summary of the method: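 Live HEK293 cells with a modified cyclic nucleotide-gated (CNG) channel report intracellular cAMP via membrane-potential dye fluorescence (ex 535/em 590 nm). Endogenous PDE-IV was targeted. Compounds were tested at up to 22.9 uM final; RO 20-1724 100 uM served as control.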

[7] = target: Guanine nucleotide-binding protein G(i) subunit alpha-1 (Homo sapiens) (UniProt P63096); assay: qHTS Assay for Inhibitors of RGS12 GoLoco Motif Activity (Green Fluorophore) (AID 879);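 note: 0% = labeled peptide with Gαi1 and full inhibition = labeled peptide alone without protein; negative values mean loss of peptide binding seen as reduced polarization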
Sequence of Guanine nucleotide-binding protein G(i) subunit alpha-1 (Homo sapiens) (P63096 whole entry, looked up): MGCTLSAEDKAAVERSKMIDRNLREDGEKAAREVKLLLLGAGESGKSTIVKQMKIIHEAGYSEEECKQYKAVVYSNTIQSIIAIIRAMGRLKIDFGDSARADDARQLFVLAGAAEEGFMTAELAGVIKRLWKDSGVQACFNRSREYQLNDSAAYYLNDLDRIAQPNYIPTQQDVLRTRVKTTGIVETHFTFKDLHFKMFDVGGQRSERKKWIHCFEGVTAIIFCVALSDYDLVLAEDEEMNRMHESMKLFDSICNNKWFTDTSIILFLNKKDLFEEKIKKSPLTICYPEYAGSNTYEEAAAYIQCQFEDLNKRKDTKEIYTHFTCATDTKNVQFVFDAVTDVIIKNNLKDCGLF
Summary of the method: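 A drop in FITC polarization marked displacement of the FITC-tagged RGS12 GoLoco peptide (10 nM) from Gαi1 (50 nM). Compounds were incubated 10 min at room temperature in Tris pH 7.5 buffer containing 150 mM NaCl, 0.1 mM GDP and 0.05% NP40; unlabeled peptide titration served as control.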

[8] = target: Cytochrome P450 2C9 (Homo sapiens) (UniProt P11712); assay: qHTS Assay for Inhibitors and Substrates of Cytochrome P450 2C9 (AID 883); note: potency is the fitted concentration of half-maximal effect; nearly all actives have a fitted effect of over 60% in size
Sequence of Cytochrome P450 2C9 (Homo sapiens) (P11712 whole entry, looked up): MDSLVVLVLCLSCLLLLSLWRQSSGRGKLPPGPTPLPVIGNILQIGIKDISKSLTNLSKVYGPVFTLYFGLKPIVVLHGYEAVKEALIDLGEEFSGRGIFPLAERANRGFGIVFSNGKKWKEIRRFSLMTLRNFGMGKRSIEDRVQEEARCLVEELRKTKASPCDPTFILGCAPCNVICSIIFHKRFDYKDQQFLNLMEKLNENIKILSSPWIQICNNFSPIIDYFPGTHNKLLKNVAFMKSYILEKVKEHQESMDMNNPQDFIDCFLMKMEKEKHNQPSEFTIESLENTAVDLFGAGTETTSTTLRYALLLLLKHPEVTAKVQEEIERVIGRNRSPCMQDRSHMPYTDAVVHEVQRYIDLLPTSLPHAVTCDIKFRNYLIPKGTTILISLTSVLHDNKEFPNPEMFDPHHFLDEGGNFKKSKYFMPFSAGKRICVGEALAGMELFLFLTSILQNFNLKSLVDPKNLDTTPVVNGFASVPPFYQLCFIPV
Summary of the method: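 A luminogenic readout tracked human CYP2C9 (10nM) converting deoxyluciferin (100uM, at KM) in 25mM KPO4 during 60 min at 37C with regenerated NADPH. Values normalized to 57uM sulphaphenazole as complete inhibition.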

[9] = target: Cytochrome P450 3A4 (Homo sapiens) (UniProt P08684); assay: qHTS Assay for Inhibitors and Substrates of Cytochrome P450 3A4 (AID 884); note: potency is the fitted concentration of half-maximal effect; nearly all actives have a fitted effect of over 50% in size
Sequence of Cytochrome P450 3A4 (Homo sapiens) (P08684 whole entry, looked up): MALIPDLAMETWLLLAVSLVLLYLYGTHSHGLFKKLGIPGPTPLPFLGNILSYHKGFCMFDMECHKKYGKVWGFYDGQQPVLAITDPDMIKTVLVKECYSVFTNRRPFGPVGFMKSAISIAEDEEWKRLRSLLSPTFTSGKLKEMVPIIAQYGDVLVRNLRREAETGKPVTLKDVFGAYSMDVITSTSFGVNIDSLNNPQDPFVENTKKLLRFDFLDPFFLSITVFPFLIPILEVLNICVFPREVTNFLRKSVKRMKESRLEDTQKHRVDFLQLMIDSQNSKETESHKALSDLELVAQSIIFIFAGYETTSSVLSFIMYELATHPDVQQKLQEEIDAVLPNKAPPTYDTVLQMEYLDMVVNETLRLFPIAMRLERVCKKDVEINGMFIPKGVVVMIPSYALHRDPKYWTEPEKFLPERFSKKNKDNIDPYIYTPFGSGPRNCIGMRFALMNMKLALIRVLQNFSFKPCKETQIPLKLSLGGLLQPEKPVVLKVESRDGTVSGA
Summary of the method: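 Luminescent readout of luciferin produced by CYP3A4 (20 nM) dealkylation of Luciferin-PPXE, 25 uM (its KM). NADPH-driven reaction ran 60 min at RT after 10 min compound preincubation; data scaled to 57 uM ketoconazole as 100% inhibition.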

[10] = target: Cytochrome P450 3A4 (Homo sapiens) (UniProt P08684); assay: qHTS Assay for Activators of Cytochrome P450 3A4 (AID 885); note: nearly all actives have a fitted effect of over 65% in size
Summary of the method: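 Using 20nM recombinant human CYP3A4 in potassium phosphate (200mM), substrate Luciferin-PPXE at 25uM, luminescent luciferin detection followed a 60-min RT NADPH reaction; data scaled to 57 uM ketoconazole.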

[11] = target: Pyruvate kinase PKM (Homo sapiens) (UniProt P14618); assay: qHTS Assay for Activators of Human Muscle Pyruvate Kinase (AID 954; active = well fitted curve in the direction sought with a large enough effect, not every such curve was filed as active;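 note: 0% = uninhibited enzyme and -100% = no enzyme or full thiadiazolimine inhibition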)
Sequence of Pyruvate kinase PKM (Homo sapiens) (P14618 whole entry, looked up): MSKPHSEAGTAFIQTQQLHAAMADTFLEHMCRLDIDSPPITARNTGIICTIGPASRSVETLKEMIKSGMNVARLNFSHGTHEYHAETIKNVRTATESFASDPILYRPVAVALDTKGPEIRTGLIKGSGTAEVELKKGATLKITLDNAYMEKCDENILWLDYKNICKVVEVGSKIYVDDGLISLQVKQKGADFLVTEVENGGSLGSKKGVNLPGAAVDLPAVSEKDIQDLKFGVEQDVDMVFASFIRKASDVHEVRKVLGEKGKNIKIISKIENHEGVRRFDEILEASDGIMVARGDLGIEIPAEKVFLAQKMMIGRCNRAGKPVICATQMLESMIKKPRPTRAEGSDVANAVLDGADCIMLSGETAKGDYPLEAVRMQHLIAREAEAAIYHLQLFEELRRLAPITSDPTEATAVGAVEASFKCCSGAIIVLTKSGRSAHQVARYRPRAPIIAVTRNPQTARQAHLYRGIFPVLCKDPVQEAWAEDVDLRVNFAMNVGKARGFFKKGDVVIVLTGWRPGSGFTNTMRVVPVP
Summary of the method: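 Screening used highly purified human pyruvate kinase M2 under submaximal activity, with PEP at its Km and ADP below Km. After an hour at room temperature, ATP was read by luciferase luminescence.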

[12] = target: alpha-glucosidase (Oryza sativa, rice) (UniProt Q653V4); assay: Counterscreen for Glucocerebrosidase Inhibitors: qHTS Assay for Rice alpha-Glucosidase at pH 5.0 (AID 997);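 note: 0% = full activity with enzyme and -100% = basal without enzyme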
Summary of the method: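 Endpoint fluorogenic assay at pH 5.0: compounds (0.7 nM to 77 uM) titrated against 4 nM rice enzyme and 400 uM 4-MU-alpha-glucoside for 20 min at room temperature; NaOH/glycine stop, read ex 365/em 440 nm, Hill-fitted AC50.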

[13] = Validation of Assay for Modulators of Lamin A Splicing (AID 1459; active = well fitted curve in the direction sought with a large enough effect in the signal ratio; the % refers to the signal ratio;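 note: cells exposed to compound for two days before reading; 0% is about no effect; ratio rise marks activators and ratio drop marks inhibitors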)
Summary of the method: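 Readout: ratio of GFP (500-530 nm) to RFP (575-640 nm) total object intensity by 488 nm laser-scanning cytometry after 48 hrs. Cells were HeLa S3 clones carrying lamin A-EGFP minigene plus DsRed2 viability reporter; vehicle 0.5% DMSO final.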

[14] = target: DNA repair nuclease/redox regulator APEX1 (Homo sapiens) (UniProt P27695); assay: qHTS Validation Assay for Inhibitors of the Human Apurinic/apyrimidinic Endonuclease 1 (APE1) (AID 1705;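 note: TAMRA fluorescence gain over two minutes as APE1 cuts a quenched THF abasic duplex; % is set by controls: 0 for no effect and ±100 for the full control effect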)
Sequence of DNA repair nuclease/redox regulator APEX1 (Homo sapiens) (P27695 whole entry, looked up): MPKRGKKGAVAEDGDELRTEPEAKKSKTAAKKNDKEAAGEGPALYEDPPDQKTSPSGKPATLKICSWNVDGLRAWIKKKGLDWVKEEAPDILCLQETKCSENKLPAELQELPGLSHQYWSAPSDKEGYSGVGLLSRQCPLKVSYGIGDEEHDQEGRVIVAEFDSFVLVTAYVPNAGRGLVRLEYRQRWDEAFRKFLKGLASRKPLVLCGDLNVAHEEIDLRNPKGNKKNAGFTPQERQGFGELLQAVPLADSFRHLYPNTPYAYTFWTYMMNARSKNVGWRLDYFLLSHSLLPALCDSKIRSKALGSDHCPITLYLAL
Summary of the method: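 Read-out: TAMRA fluorescence (525 nm ex, 598 nm em) from cleavage of a quenched THF abasic-site duplex, 50 nM final; activity taken as intensity change between third and first of three reads 60 s apart.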

[15] = Counterscreen for APE1 Inhibitors: Fluorescent Dye Displacement Validation Assay (AID 1707);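 note: plate controls were ThO with dsDNA and no compound for no effect and ThO without dsDNA for full effect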
Summary of the method: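 Loss of Thiazole Orange fluorescence marks promiscuous DNA binders. The dye (250 nM) is mixed with 50 nM abasic-site dsDNA in pH7.5 Tris buffer containing MgCl2, then compounds are added and emission is read once.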

[16] = target: Endonuclease 4 (Escherichia coli (strain K12)) (UniProt P0A6C1); assay: Counterscreen for APE1 Inhibitors: qHTS Validation Assay for Inhibitors of Endonuclease IV (AID 1708); note: % is set by controls: 0 for no effect and ±100 for the full control effect
Summary of the method: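 Enzyme (2 nM) + compound, 15 min RT; add 50 nM TAMRA/BHQ-2 THF-site dsDNA; kinetic read ex525/em598, 3 reads/60 s; activity = read 3 − read 1. Buffer Tris pH 7.5, 50 mM NaCl, 2 mM MgCl2, DTT, Tween-20.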

[17] = qHTS for differential inhibitors of proliferation of Plasmodium falciparum line 7G8 (AID 1815);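 note: potency is the fitted concentration of half-maximal effect; parasite growth measured after three days of incubation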
[18] = qHTS for differential inhibitors of proliferation of Plasmodium falciparum line GB4 (AID 1816); conditions: Potency: Plasmodium falciparum GB4 proliferation inhibition;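 note: potency is the fitted concentration of half-maximal effect; parasite growth measured after 72 h incubation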
[19] = qHTS for differential inhibitors of proliferation of Plasmodium falciparum line 3D7 (AID 1876); note: potency is the fitted concentration of half-maximal effect
[20] = qHTS for differential inhibitors of proliferation of Plasmodium falciparum line D10 (AID 1877);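 note: potency is the fitted concentration of half-maximal effect; parasites grown with compound for 72 h before DNA staining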
[21] = qHTS for differential inhibitors of proliferation of Plasmodium falciparum line Dd2 (AID 1882); conditions: Potency: Plasmodium falciparum Dd2 proliferation inhibition; note: potency is the fitted concentration of half-maximal effect; nearly all actives have a fitted effect of over 65% in size
Summary of the method: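 SYBR Green DNA fluorescence (ex 485, em 535 nm) after overnight lysis quantifies parasite growth; compound exposure lasted 72 h at 37 C on infected red cells at 2.5% hematocrit, 0.3% parasitemia (final). Artemisinin 0.29 uM and vehicle wells define normalization.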

COc1cc2c(cc1C(F)(F)F)N(C(=O)Nc1cc(F)cc(-c3cccnc3)c1)CC2
inactive: activity change, negative = inhibition [2] -8.89% | Potency [3] > 46000 nM | Potency [4] > 46000 nM | Potency [5] | Potency [6] | outcome [7] | Potency [10] | outcome [11] | outcome [12] | outcome [13] | Potency [14] | Potency [15] | Potency [16]
active: Potency [1] 794 nM and 316 nM | Potency [8] 10 µM and 794 nM | Potency [9] 2510 nM | Potency [17] 2000 nM | Potency [18] 2240 nM | Potency [19] 1580 nM | Potency [20] 2240 nM | Potency [21] 6310 nM
